The nature of experiment [1]: ATG_M_61_CIS: Attagene CIS-FACTORIAL HepG2 Assay for M61 Transcription Factor (Internal Marker) (AID 2282937). The note with it: HepG2 Attagene CIS-FACTORIAL M61 internal marker reporter; actives raise or lower the signal. A digest of the protocol: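 Readout is reporter mRNA by RT-PCR, fluorescent primer extension and capillary electrophoresis, with gain or loss fitted relative to DMSO. Transfected HepG2 cells carrying endogenous-TF-driven cis reporters were exposed to chemicals for 24 hours.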

Experiment [2] can be described thus: ATG_EGR_CIS: Attagene CIS-FACTORIAL HepG2 Assay for human Early Growth Response 1 (EGR1) (AID 2282938). The note with it: HepG2 Attagene CIS-FACTORIAL EGR reporter mRNA; actives raise or lower the signal. A digest of the protocol: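 After 24 h compound exposure, RNA from reporter-transfected HepG2 cells was reverse-transcribed, PCR-amplified, fluorescently labelled and resolved by capillary electrophoresis. EGR1 reporter transcript changes, up or down, were fitted against DMSO, reflecting endogenous transcription-factor activity.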

Experiment [3] can be described thus: ATG_M_19_CIS: Attagene CIS-FACTORIAL HepG2 Assay for M19 Transcription Factor (Internal Marker) (AID 2282939). The conditions noted are these: HepG2 Attagene CIS-FACTORIAL M19 internal marker reporter; actives raise or lower the signal. A digest of the protocol:
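Chemical-treated HepG2 (24 h) with MRTU constructs; reporter transcripts detected by fluorescent RT-PCR fragment analysis on capillary electrophoresis. Internal background marker, DMSO as baseline.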

The nature of experiment [4]: ATG_ERE_CIS: Attagene CIS-FACTORIAL HepG2 Assay for Estrogen Response Element (ERE) (AID 2282940). The conditions noted are these: HepG2 ERE cis-reporter, Attagene RNA transcript; actives raise or lower the signal. A digest of the protocol:
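Human liver cells (HepG2) bearing transiently transfected, promoter-regulated reporter units were exposed 24 h. Reporter mRNA induction was detected by capillary electrophoresis of labelled RT-PCR products and fitted bidirectionally to DMSO.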

The target in experiment [5] is Hepatocyte nuclear factor 3-beta (Homo sapiens) (UniProt Q9Y261). Description: ATG_FoxA2_CIS: Attagene CIS-FACTORIAL HepG2 Assay for human Forkhead box A2 (FOXA2) (AID 2282942). The conditions noted are these: HepG2 cis-reporter transcription factor activity, 24 h; actives raise or lower the signal. In short, it runs like this: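 Endogenous transcription factor activity is captured via cis-element-driven reporter transcripts in transfected HepG2. Total RNA taken at 24 h post-dosing; labelled RT-PCR products resolved by capillary electrophoresis. Gain or loss fitted versus DMSO.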
Chain of Hepatocyte nuclear factor 3-beta (Homo sapiens) (Q9Y261 whole entry, looked up): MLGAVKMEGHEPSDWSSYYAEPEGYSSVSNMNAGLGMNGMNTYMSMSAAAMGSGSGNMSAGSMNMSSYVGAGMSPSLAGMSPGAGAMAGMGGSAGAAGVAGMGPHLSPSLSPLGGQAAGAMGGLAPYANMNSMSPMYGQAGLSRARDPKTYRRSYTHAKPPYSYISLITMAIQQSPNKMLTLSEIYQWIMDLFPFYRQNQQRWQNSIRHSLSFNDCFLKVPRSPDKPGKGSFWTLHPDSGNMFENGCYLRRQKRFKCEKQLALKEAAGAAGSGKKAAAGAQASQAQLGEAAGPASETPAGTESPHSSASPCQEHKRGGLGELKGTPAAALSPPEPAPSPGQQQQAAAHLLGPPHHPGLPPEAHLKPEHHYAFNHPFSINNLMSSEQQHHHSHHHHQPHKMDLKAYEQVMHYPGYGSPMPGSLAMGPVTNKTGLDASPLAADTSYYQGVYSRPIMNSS

A short description of experiment [6]: ATG_FoxO_CIS: Attagene CIS-FACTORIAL HepG2 Assay for human Forkhead box O (FoxO) (AID 2282943). The conditions noted are these: HepG2 Attagene cis-reporter, FoxO element, mRNA; actives raise or lower the signal. A digest of the protocol:
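HepG2 cells transiently transfected with cis-element-driven reporter units report endogenous FoxO activity. After 24 h chemical exposure, reporter mRNA quantified by RT-PCR, fluorescent labeling, HpaI digestion and capillary electrophoresis; bidirectional fit versus DMSO.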

A short description of experiment [7]: ATG_GATA_CIS: Attagene CIS-FACTORIAL HepG2 Assay for human GATA Binding Protein (AID 2282944). The note with it: HepG2 GATA cis-element reporter, Attagene multiplex mRNA; actives raise or lower the signal. A digest of the protocol: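 Transfected cis-reporter HepG2 cells were treated with chemicals for 24 hours. Total RNA was then converted to cDNA, amplified with reporter-specific primers and analysed by fluorescent capillary electrophoresis, using DMSO-treated wells as baseline.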

A short description of experiment [8]: ATG_GLI_CIS: Attagene CIS-FACTORIAL HepG2 Assay for human Zinc Finger Protein GLI1 (AID 2282945). The note with it: HepG2, Attagene cis-factorial reporter mRNA, GLI element; actives raise or lower the signal. A digest of the protocol:
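Transiently transfected HepG2 cells report endogenous transcription factor activity via cis-element-driven reporter units. After 24 h compound exposure, reporter mRNA was measured by RT-PCR with capillary electrophoresis; bidirectional fitting against DMSO baseline.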

In experiment [9] the target is Bile acid receptor (Homo sapiens) (UniProt Q96RI1). Description: ATG_IR1_CIS: Attagene CIS-FACTORIAL HepG2 Assay for human Nuclear Receptor Subfamily 1 Group H Member 4 (NR1H4), IR1 submotif (AID 2282946). The note with it: IR1 reporter transcription, actives raise or lower the signal. A digest of the protocol: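 Fluorescence of capillary-separated, HpaI-digested RT-PCR reporter products gave IR1-element mRNA induction in HepG2 cells 24 h after dosing. Endogenous transcription factors drove the cis-regulated reporters; activity was fitted bidirectionally against DMSO.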
Chain of Bile acid receptor (Homo sapiens) (Q96RI1 whole entry, looked up): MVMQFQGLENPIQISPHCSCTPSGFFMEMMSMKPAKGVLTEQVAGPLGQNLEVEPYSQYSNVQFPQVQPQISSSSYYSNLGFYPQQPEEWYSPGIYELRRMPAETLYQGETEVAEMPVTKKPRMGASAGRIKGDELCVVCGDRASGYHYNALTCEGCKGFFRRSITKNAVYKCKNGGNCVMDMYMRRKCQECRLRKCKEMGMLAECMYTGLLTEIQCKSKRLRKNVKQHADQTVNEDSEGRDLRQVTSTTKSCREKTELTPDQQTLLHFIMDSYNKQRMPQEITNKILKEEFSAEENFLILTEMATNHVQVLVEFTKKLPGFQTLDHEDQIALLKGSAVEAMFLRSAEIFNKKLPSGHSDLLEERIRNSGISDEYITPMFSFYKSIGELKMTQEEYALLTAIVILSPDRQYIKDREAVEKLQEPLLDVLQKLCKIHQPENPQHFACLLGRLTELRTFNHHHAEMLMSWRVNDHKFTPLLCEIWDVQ

The nature of experiment [10]: ATG_GRE_CIS: Attagene CIS-FACTORIAL HepG2 Assay for human Glucocorticoid Response Elements (GRE) (AID 2282947). The conditions noted are these: HepG2 GRE cis-reporter, Attagene multiplex mRNA; actives raise or lower the signal. A digest of the protocol:
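Read-out: fluorescent reporter-transcript fragments separated by capillary electrophoresis after RT-PCR. Transiently transfected HepG2 cells carrying cis-element-driven reporter units were dosed for 24 h; gain or loss of signal fitted against DMSO control.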

Experiment [11] in a line: ATG_ISRE_CIS: Attagene CIS-FACTORIAL HepG2 Assay for human Interferon Regulatory Factor 1 (IRF1) binding to an Interferon-Stimulated Response Element (ISRE) (AID 2282948). The conditions noted are these: HepG2 ISRE cis-reporter (Attagene), mRNA transcription readout; actives raise or lower the signal. A digest of the protocol: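 Endogenous transcription factor activity read as reporter transcript abundance via RT-PCR and capillary electrophoresis. HepG2 cells transiently transfected, 24 h chemical exposure. Gain or loss fitted against DMSO baseline.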

A short description of experiment [12]: ATG_M_06_CIS: Attagene CIS-FACTORIAL HepG2 Assay for M06 Transcription Factor (Internal Marker) (AID 2282950). The note with it: HepG2 Attagene CIS-FACTORIAL M06 internal marker reporter; actives raise or lower the signal. In short, it runs like this: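 Cells (HepG2, transiently carrying cis-driven reporter units) receive chemical for 24 h before RNA isolation. Reporter cDNA is PCR-amplified, FAM-labelled by primer extension, HpaI-digested and sized on a capillary analyser.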

Experiment [13] concerns the target Hypoxia-inducible factor 1-alpha (Homo sapiens) (UniProt Q16665). Description: ATG_HIF1a_CIS: Attagene CIS-FACTORIAL HepG2 Assay for human Hypoxia Inducible Factor 1 (HIF1A) (AID 2282951). The note with it: HepG2 Attagene cis-factorial HIF1a reporter transcription; actives raise or lower the signal. A digest of the protocol: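 Activity is fitted in both directions relative to DMSO. Reporter transcripts are read by RT-PCR, fluorescent primer extension and capillary electrophoresis after 24 h chemical treatment. The cells are HepG2 carrying transiently transfected cis-element-driven reporter units responding to endogenous factors.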

Experiment [14] deals with Hepatocyte nuclear factor 6 (Homo sapiens) (UniProt Q9UBC0). Nature of the experiment: ATG_HNF6_CIS: Attagene CIS-FACTORIAL HepG2 Assay for human Hepatocyte Nuclear Factor 6 (HNF6) (AID 2282952). The note with it: HepG2 Attagene cis-factorial HNF6 reporter transcription; actives raise or lower the signal. A digest of the protocol:
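First, HepG2 cells were transfected with the multiplexed cis reporter library and dosed with chemical for 24 h. Next, RNA was reverse-transcribed, PCR-amplified and fluorescently labelled. Finally, HpaI-digested fragments were read by capillary electrophoresis.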

Experiment [15] addresses Heat shock factor protein 1 (Homo sapiens) (UniProt Q00613). Nature of the experiment: ATG_HSE_CIS: Attagene CIS-FACTORIAL HepG2 Assay for human Heat Shock Transcription Factor 1 (HSE) (AID 2282953). The conditions noted are these: HepG2 HSE cis-reporter, Attagene RNA transcription; actives raise or lower the signal. In short, it runs like this:
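Liver-derived HepG2 cells carry transiently introduced multiple reporter units governed by cis promoters. Reporter RNA measured 24 h post-dose through reverse transcription, PCR amplification, fluorescent labelling and capillary electrophoresis, normalised to DMSO.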

Experiment [16] can be described thus: ATG_MRE_CIS: Attagene CIS-FACTORIAL HepG2 Assay for human Metal Responsive Element (MRE) (AID 2282954). The conditions noted are these: HepG2 MRE cis-reporter transcription, Attagene multiplex; actives raise or lower the signal. In short, it runs like this: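 RT-PCR/capillary electrophoresis readout of reporter mRNA, 24 h post-dosing, in HepG2 cells transfected with multiplexed cis-regulated reporter constructs. Gain or loss of signal fitted bidirectionally against DMSO baseline.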

Experiment [17] has as its target Paired box protein Pax-6 (Homo sapiens) (UniProt P26367). Nature of the experiment: ATG_Pax6_CIS: Attagene CIS-FACTORIAL HepG2 Assay for human Paired Box 6 (PAX6) (AID 2282956). The note with it: HepG2 CIS-FACTORIAL PAX6 reporter transcription, RNA readout; actives raise or lower the signal. A digest of the protocol:
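Read-out is reporter transcript level, measured by RT-PCR with fluorescent primer extension and capillary electrophoresis after 24 h dosing of transfected HepG2 cells. Activity in either direction fitted relative to DMSO control.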

A short description of experiment [18]: ATG_M_32_CIS: Attagene CIS-FACTORIAL HepG2 Assay for M32 Transcription Factor (Internal Marker) (AID 2282949).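 Note: background control marker of the multiplexed CIS panel rather than a real target.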 The conditions noted are these: HepG2 Attagene cis-factorial M32 reporter, mRNA; actives raise or lower the signal. A digest of the protocol: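 Using DMSO as baseline, bidirectional curve fits were applied to reporter mRNA signals. These came from transiently transfected HepG2 cells exposed for 24 h, with RNA analysed by RT-PCR, FAM primer extension, HpaI digestion and CE.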

The nature of experiment [19]: ATG_PBREM_CIS: Attagene CIS-FACTORIAL HepG2 Assay for human Phenobarbital-responsive Enhancer Module (PBREM) (AID 2282955). The conditions noted are these: HepG2 PBREM cis-reporter, Attagene multiplexed transcription; actives raise or lower the signal. A digest of the protocol: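 Endogenous transcription factor activity was read from reporter transcripts in transiently transfected human HepG2 liver cells after 24 h dosing. RT-PCR products were fluorescently labelled, HpaI-cut and sized by capillary electrophoresis; activity fitted bidirectionally against DMSO baseline.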

A short description of experiment [20]: ATG_Ets_CIS: Attagene CIS-FACTORIAL HepG2 Assay for human Erythroblast Transformation Specific (ETS) (AID 2282941). The note with it: HepG2 ETS cis-reporter transcription, actives raise or lower the signal. A digest of the protocol:
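Endogenous transcription factor activity read as reporter mRNA via RT-PCR and capillary electrophoresis, with gain or loss fitted bidirectionally against DMSO. Human HepG2 liver cells, transiently transfected CIS reporter constructs, 24 h exposure.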

The source made the active and inactive calls. Rule for the calls: active = hit-call score of the fitted dose curve at least 0.9, where 1 is the maximum; inactive = score below 0.9.

Chain of Hepatocyte nuclear factor 6 (Homo sapiens) (Q9UBC0 whole entry, looked up, the tested form may be a part): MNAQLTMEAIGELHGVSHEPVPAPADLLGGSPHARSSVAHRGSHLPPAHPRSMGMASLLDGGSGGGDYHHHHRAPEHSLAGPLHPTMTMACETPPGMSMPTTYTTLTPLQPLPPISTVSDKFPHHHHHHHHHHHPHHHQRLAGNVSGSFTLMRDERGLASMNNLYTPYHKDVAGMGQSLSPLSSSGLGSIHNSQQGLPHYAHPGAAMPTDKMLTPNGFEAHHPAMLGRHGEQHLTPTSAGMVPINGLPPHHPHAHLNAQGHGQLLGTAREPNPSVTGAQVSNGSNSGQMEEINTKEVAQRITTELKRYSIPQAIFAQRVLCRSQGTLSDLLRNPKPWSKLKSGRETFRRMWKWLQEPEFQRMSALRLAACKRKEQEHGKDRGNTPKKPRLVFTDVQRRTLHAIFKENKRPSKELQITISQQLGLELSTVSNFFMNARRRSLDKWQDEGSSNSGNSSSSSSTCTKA
Chain of Paired box protein Pax-6 (Homo sapiens) (P26367 whole entry, looked up): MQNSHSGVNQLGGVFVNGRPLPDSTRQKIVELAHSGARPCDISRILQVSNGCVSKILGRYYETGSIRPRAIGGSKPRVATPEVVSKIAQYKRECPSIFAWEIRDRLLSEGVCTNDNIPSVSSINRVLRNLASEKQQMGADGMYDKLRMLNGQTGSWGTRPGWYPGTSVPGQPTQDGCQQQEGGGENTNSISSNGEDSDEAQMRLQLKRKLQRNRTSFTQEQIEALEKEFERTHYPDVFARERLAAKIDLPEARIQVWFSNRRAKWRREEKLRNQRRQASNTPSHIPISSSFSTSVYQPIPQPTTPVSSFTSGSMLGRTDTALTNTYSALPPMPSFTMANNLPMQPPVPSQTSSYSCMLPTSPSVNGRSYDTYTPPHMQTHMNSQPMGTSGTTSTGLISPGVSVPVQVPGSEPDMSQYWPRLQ
Chain of Hypoxia-inducible factor 1-alpha (Homo sapiens) (Q16665 whole entry, looked up): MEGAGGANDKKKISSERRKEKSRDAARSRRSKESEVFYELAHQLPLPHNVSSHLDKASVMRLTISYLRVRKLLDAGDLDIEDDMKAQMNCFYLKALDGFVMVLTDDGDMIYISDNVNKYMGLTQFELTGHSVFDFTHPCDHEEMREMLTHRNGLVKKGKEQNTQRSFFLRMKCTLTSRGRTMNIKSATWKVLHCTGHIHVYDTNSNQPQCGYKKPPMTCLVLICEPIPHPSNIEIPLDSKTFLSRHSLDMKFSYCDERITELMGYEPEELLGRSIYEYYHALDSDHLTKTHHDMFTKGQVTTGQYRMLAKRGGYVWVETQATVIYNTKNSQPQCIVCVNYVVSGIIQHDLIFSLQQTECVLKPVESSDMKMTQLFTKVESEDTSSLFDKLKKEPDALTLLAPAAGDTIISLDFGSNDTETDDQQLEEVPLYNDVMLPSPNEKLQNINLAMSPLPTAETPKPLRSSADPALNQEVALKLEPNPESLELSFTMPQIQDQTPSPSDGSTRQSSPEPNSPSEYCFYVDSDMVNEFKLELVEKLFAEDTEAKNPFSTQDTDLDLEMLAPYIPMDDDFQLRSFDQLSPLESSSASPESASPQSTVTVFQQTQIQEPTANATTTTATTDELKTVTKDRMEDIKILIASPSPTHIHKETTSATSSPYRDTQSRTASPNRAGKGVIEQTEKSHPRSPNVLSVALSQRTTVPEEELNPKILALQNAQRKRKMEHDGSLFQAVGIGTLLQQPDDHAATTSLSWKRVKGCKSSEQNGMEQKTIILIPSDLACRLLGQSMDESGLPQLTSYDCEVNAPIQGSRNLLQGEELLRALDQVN
Chain of Heat shock factor protein 1 (Homo sapiens) (Q00613 whole entry, looked up): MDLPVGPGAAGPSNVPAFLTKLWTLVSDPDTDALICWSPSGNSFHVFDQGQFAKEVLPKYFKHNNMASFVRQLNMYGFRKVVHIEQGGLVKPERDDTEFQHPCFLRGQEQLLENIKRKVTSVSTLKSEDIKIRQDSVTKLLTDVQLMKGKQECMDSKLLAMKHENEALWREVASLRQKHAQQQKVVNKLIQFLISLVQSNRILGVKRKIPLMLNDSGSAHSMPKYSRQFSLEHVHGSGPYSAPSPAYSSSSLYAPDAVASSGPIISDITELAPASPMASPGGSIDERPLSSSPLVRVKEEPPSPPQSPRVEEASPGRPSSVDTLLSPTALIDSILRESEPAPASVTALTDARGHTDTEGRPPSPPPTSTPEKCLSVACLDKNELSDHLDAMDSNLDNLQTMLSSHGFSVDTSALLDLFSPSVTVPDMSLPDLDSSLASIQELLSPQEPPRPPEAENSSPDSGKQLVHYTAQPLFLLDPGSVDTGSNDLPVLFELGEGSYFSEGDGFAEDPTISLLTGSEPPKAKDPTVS

With `C=CCc1ccccc1O`, the compound was classed as inactive in experiment [1], in [2], in experiment [3], in experiment [5], in [6] and in [7]. The result in [8], in experiment [9], in experiment [10], in [11], in experiment [12] and in experiment [13] was inactive. Also, the compound was called inactive in experiment [14], in experiment [15], in experiment [16] and in experiment [17]. Further, the AC50 (commonly the concentration at which the activity in the assay is half-maximal) in experiment [4] was 29.2 µM (active).

With `Cc1ccccc1OP(=O)(Oc1ccccc1)Oc1ccccc1`, the compound was called inactive in [1], in experiment [2], in experiment [3], in experiment [5], in experiment [6] and in experiment [7]. Also, the outcome in experiment [8], in experiment [10], in experiment [18], in experiment [12], in [13] and in experiment [14] was inactive. Also, the call in experiment [15], in experiment [19] and in [17] was inactive. In addition, the AC50 in experiment [4] is 7.35 µM (active); in experiment [9], 23.7 µM (active); in experiment [11], 7.35 µM (active); in [16], 59.8 µM (active).

On to `CCC[N+](CCC)(CCC)CCC`, for which the result in [1], in experiment [2], in experiment [3], in experiment [4], in [20] and in experiment [6] was inactive. For the same compound, the result in experiment [7], in [8], in experiment [11], in experiment [18], in experiment [12] and in experiment [13] was inactive. The compound was classed as inactive in experiment [14], in [16], in experiment [19] and in [17].

On to `CC(C)N(C(=O)CCl)c1ccccc1`, for which the call in [1], in [2], in experiment [3], in [4], in experiment [20] and in experiment [7] was inactive. For the same compound, the compound was called inactive in experiment [8], in experiment [10], in [11], in experiment [18], in experiment [14] and in experiment [19]. Moreover, the AC50 was 8.65 µM (active) in experiment [13], 44.6 µM (active) in experiment [16] and 53.6 µM (active) in experiment [17].
